# In PubChem BioAssay (Tox21):
# Results filed as inconclusive are left out. A call without a number means that no potency is given here. Active and inactive are the calls of the source. Unless noted, calls come from the whole dose curve.
# Tests used:
# [1] = qHTS assay to identify small molecule agonists of the sonic hedgehog signaling (Shh) pathway (AID 1259368); conditions: NIH/3T3 Gli1-Luc reporter, luciferase, 24 h; series mostly up to 92.4 µM;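 note: NIH/3T3-derived 3T3Gli1-Luc cells carrying a stable Gli1-driven firefly luciferase reporter; nearly all actives have a fitted effect of over 15% in size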
# In short: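 Luminescence was read after 30 min at room temperature with luciferase reagent. Before that, 3T3Gli1-Luc cells (NIH/3T3 clone, stable Gli1-Luc reporter; 2,000/well) were exposed to compounds for 24 hr at 37C, 5% CO2, compounds being added 4 hr post-plating.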
# [2] = qHTS assay to identify small molecule antagonists of the sonic hedgehog signaling (Shh) pathway (AID 1259369); conditions: NIH/3T3 Gli1-Luc reporter, Shh antagonist, luminescence 24 h; series mostly up to 92.4 µM; note: nearly all actives have a fitted effect of over 45% in size; note: potency is the fitted concentration of half-maximal effect
# In short: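 Antagonist mode: compound added to 3T3 Gli1-Luc cells followed by conditioned-medium stimulation, 24 h at 37 C, 5% CO2. Inhibition taken as loss of Gli1-driven luciferase luminescence.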
# [3] = target: Estrogen receptor beta (Homo sapiens) (UniProt Q92731); experiment: qHTS assay to identify small molecule antagonists of the estrogen receptor beta (ER-beta) signaling pathway (AID 1259378; active = well fitted inhibition curve with a large enough effect in the signal ratio in the repeat runs, not every such curve was filed as active; the % refers to the signal ratio; note: potency is the fitted concentration of half-maximal effect); conditions: ER-beta-UAS-bla HEK293T, beta-lactamase FRET ratio, 16 h; series mostly up to 92.4 µM
# In short: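 ER-beta-UAS-bla HEK293T cells in 2% charcoal-stripped FBS medium treated with compound plus 1nM final 17-beta-estradiol for 16 hr at 37C. Beta-lactamase reporter read by FRET substrate fluorescence after 2 hours at room temperature.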
# [4] = qHTS assay to identify small molecule agonists of the androgen receptor (AR) signaling pathway in the presence of an antagonist - cell viability counter screen (AID 1259379; active = well fitted curve in the direction sought with a large enough effect in the repeat runs; an effect the other way counts as inactive or inconclusive;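 note: MDA-kb2 human breast cancer cells carrying an MMTV luciferase reporter; nearly all actives have a fitted effect of over 25% in size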); conditions: MDA-kb2 viability, CellTiter-Fluor, 16 h; series mostly up to 92.4 µM
# In short: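 Cytotoxicity counter-screen run in the same wells as the nilutamide-challenged (3.0 µM final) AR agonist assay in MDA-kb2 cells. Compounds tested at 15 concentrations for 16 h, 37 °C without CO2; CellTiter-Fluor fluorescence read.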
# [5] = qHTS assay to identify small molecule agonists of the estrogen receptor beta (ER-beta) signaling pathway - cell viability counter screen (AID 1259380; active = well fitted curve in the direction sought with a large enough effect in the repeat runs; an effect the other way counts as inactive or inconclusive; note: nearly all actives have a fitted effect of over 30% in size; note: potency is the fitted concentration of half-maximal effect); conditions: ER-beta-bla HEK293T viability, CellTiter-Glo luminescence, 16 h; series mostly up to 92.4 µM
# In short: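 Cell viability counter screen: CellTiter-Glo luminescence (30 min, room temperature) measured in the same wells as the beta-lactamase readout, after 16 hr compound exposure at 37C of ER-beta-bla HEK293T cells in 2% charcoal-stripped FBS medium.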
# [6] = qHTS assay to identify small molecule antagonists of the estrogen receptor beta (ER-beta) signaling pathway - cell viability counter screen (AID 1259382; active = well fitted curve in the direction sought with a large enough effect in the repeat runs; an effect the other way counts as inactive or inconclusive; note: nearly all actives have a fitted effect of over 55% in size; note: potency is the fitted concentration of half-maximal effect); conditions: ER-beta-UAS-bla HEK293T viability, CellTiter-Glo luminescence, 16 h; series mostly up to 92.4 µM
# In short: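 Cytotoxicity was measured in the same wells by CellTiter-Glo luminescence after 30 min at room temperature. Cells were ER-beta-bla HEK293T in charcoal-stripped serum, given compound together with 1 nM E2 and incubated 16 h at 37C.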
# [7] = qHTS assay to identify small molecule agonists or antagonists of the thyroid stimulating hormone receptor (TSHR) signaling pathway - wild type cell line counter screen (AID 1259384); conditions: HEK293 wild type, cAMP HTRF counter-screen, active compounds read high; series mostly up to 92.4 µM
# In short: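 Wild-type Hek293 cells, 800/well, 18 h at 37C, then compound with Ro20-1724 for 30 min RT. cAMP by HTRF (cAMP-d2/anti-cAMP cryptate), 1 h RT, fluorescence read. 15 concentrations, triplicates.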
# [8] = target: Androgen receptor (Homo sapiens) (UniProt P10275); experiment: qHTS assay to identify small molecule agonists of the androgen receptor (AR) signaling pathway in the presence of an antagonist (AID 1259381); conditions: MDA-kb2 MMTV-luciferase, AR agonist + nilutamide, 16 h; series mostly up to 92.4 µM; note: nearly all actives have a fitted effect of over 15% in size
# In short: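 Agonist-mode confirmation run against 3.0 uM final nilutamide: compounds titrated at 15 concentrations onto MDA-kb2 MMTV-luciferase reporter cells. Luminescence measured with ONE-Glo following 16 hr incubation, 37C, 0% CO2.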
# [9] = target: Estrogen receptor (Homo sapiens) (UniProt P03372); experiment: qHTS assay to identify small molecule agonists of the estrogen receptor alpha (ER-alpha) signaling pathway in the presence of an antagonist (AID 1259383); conditions: VM7Luc4E2 cells, ERE-luciferase, +ICI-182,780, 22 h; series mostly up to 92.4 µM; note: top concentration of the series differs between compounds; nearly all actives have a fitted effect of over 15% in size
# In short: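 Agonist-mode confirmation run in the presence of 10.0nM (final) ICI-182,780 antagonist. The reporter was ERE-driven luciferase in VM7Luc4E2 cells, grown in charcoal-stripped serum. Cells were exposed to 15-concentration compound series for 22hr, then ONE-Glo luminescence was read.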
# Chain of Estrogen receptor beta (Homo sapiens) (Q92731 whole entry, looked up): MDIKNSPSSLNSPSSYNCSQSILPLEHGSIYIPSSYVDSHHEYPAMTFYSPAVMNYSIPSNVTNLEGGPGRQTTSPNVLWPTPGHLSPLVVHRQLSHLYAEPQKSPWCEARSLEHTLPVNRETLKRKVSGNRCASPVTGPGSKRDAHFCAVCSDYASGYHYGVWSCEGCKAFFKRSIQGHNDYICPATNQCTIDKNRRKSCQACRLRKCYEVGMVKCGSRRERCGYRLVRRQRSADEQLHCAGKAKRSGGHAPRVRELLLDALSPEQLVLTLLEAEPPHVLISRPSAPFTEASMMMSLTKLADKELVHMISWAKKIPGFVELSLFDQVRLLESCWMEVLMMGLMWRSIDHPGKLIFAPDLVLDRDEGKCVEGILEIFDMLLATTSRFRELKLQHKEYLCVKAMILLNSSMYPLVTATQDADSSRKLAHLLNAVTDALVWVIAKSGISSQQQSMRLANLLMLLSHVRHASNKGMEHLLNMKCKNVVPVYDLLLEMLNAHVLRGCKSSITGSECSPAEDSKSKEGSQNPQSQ
# Chain of Androgen receptor (Homo sapiens) (P10275 whole entry, looked up): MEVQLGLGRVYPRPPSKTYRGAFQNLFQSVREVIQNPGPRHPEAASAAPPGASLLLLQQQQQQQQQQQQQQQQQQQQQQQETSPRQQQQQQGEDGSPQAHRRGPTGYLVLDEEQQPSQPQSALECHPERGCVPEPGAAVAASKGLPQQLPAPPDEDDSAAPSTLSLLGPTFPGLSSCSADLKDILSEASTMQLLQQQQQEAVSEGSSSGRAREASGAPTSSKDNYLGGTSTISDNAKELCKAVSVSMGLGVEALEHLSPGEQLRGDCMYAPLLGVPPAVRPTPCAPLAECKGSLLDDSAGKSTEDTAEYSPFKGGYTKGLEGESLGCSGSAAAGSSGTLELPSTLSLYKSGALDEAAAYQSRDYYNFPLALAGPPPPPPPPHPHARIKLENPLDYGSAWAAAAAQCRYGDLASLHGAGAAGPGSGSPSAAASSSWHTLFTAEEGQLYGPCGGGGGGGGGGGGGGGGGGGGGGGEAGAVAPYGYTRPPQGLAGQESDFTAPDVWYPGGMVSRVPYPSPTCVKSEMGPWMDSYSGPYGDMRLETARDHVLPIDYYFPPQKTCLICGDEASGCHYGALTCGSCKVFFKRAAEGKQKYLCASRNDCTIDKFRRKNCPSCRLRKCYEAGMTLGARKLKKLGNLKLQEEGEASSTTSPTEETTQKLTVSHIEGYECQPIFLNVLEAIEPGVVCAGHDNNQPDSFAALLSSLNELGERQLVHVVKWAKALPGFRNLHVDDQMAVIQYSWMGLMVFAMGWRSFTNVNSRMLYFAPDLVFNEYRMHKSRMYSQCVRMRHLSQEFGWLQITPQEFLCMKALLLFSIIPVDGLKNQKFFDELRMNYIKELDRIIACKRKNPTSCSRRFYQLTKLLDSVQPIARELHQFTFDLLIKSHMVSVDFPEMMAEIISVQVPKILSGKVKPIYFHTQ
# Chain of Estrogen receptor (Homo sapiens) (P03372 whole entry, looked up): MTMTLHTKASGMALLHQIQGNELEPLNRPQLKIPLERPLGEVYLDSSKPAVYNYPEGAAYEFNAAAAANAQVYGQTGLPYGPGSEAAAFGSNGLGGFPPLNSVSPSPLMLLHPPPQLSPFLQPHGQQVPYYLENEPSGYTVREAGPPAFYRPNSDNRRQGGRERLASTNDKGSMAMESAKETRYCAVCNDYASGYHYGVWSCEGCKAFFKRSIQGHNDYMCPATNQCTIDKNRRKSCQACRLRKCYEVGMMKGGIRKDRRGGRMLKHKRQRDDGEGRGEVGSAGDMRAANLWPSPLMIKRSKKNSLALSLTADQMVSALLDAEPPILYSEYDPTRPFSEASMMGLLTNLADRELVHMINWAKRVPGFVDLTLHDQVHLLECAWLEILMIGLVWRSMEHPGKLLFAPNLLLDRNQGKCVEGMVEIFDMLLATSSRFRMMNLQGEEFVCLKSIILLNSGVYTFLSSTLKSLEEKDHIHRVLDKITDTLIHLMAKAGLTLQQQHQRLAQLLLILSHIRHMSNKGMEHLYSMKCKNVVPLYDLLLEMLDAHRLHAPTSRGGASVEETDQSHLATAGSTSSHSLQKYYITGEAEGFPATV
Structure (SMILES),Potency [1],Potency [2],Potency [3],Potency [4],Potency [5],Potency [6],outcome [7],Potency [8],Potency [9]
CC/C=C/CCO,inactive,inactive,inactive,inactive,inactive,inactive,,,
Sc1nc(S)nc(S)n1,inactive,inactive,inactive,inactive,inactive,inactive,inactive,,
NC(=O)c1ccccc1C(N)=O,inactive,inactive,inactive,inactive,61.4 µM (active),,inactive,inactive,
CC(C)=CCCC(C)C=O (stereo not drawn),inactive,inactive,inactive,inactive,,inactive,inactive,,inactive
Nc1nc(Cl)nc2c1ncn2[C@H]1C[C@H](O)[C@@H](CO)O1,inactive,0.383 µM (active),,inactive,inactive,inactive,,,
CC1=C(C)C(=O)C(CCCCC#CCCCC#CCO)=C(C)C1=O,inactive,inactive,21.1 µM (active),,18.8 µM (active),26.6 µM (active),inactive,,
